For 29 compounds, outcome and AC50 results are on record in PubChem BioAssay (EPA / NIEHS).

Active and inactive are the calls of the source. How the source made its calls: active means hit-call score of the fitted dose curve at least 0.9, where 1 is the maximum; inactive means score below 0.9.

Read-out in the first assay: Interleukin-8 (IL8), CXCL8 (gene 3576)
Put plainly: BSK_CASM3C_IL8: BioMAP Diversity Plus: CASM3C Assay for Interleukin-8 (IL8) Biomarker Activity (AID 2283042).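 Further: IL-8 protein level quantified by ELISA.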 The settings on record: primary human coronary artery smooth muscle cells; actives raise or lower the signal.
Regarding `COCCOC[C@H](CC1(C(=O)NC2CCC(C(=O)O)CC2)CCCC1)C(=O)Oc1ccc2c(c1)CCC2` (stereo partly specified), the result was inactive.
What is called AC50 is the concentration giving half of the maximal activity seen. As for `COc1cc(-c2nc(NC(=O)c3cc4cc(C)cc(C)c4n3CC(=O)O)sc2CCC2CCCCC2)c(OC)cc1Cl`, the AC50 was 7.07 µM (active).
In the case of `NCC1(Cc2noc(=O)[nH]2)CCCCC1`, the result was inactive.
For the compound `CCCCC(CC)COC(=O)CC(C(=O)OCC(CC)CCCC)S(=O)(=O)O` (stereo unspecified), the outcome was inactive.
`CCOC(=O)CCC(=O)OCC`: the result was inactive.
Still for that read-out and setting: to `Nc1ccc(S(=O)(=O)c2ccc(N)cc2)cc1` belongs “inactive”.
`CC(C)c1ccc(C(=O)N=C(N)N)cc1S(C)(=O)=O`: the outcome was inactive.
On the same count and under the same terms, as for `CCCCCCOCCO`, the entry is “inactive”.
Take `CC(CO)OC(C)CO` (stereo unspecified) (tested in a mixture with another compound): the result was inactive.
In the case of `COc1cc(C=O)ccc1O`, the result was inactive.
`c1cc(-c2ccncc2)ccn1`: the result was inactive.
With `CCNc1cccc(C)c1`, the outcome was inactive.
As for `CN1CCN(Cc2cc(-c3ccc4[nH]c(=O)oc4c3)co2)[C@@H](c2ccc(F)cc2)C1`, the outcome was inactive.
For the compound `Cc1nc(-c2ccc3c(c2)CCN(CCC2CCC(NC(=O)/C=C/c4ccc(F)cc4)CC2)CC3)no1` (stereo unspecified), the result was inactive.
Take `O=c1c(O)c(-c2ccc(O)c(O)c2)oc2cc(O)cc(O)c12`: the AC50 was 11.6 µM (active).
`CN[C@H]1CC[C@@H](c2ccc(Cl)c(Cl)c2)c2ccc(S(N)(=O)=O)cc21`: the half-maximal activity concentration (AC50) is 35.3 µM (active).
In the case of `CCCCN(CCCC)CCCC`, the outcome was inactive.
For the compound `COC(=O)c1ccc(O)cc1`, the outcome was inactive.
Still for that read-out and setting: as for `CC1=C(/C=C/C(C)=C/C=C/C(C)=C/CO)C(C)(C)CCC1`, the entry is “inactive”; as for `CNC(=O)[C@H]1O[C@@H](n2cnc3c(NCc4cc(Cl)ccc4OCc4cc(C)no4)ncnc32)[C@H](O)[C@@H]1N`, “inactive”.
Consider `Cc1cc(=O)[nH]c(=S)[nH]1`, for which the outcome was inactive.
Take `CCCCc1ccc2c(n1)[C@@H](c1ccc(OC)cc1C[C@H](C)C(=O)O)[C@H](C(=O)O)[C@H]2c1ccc2c(c1)OCO2`: the outcome was inactive.
For `FC(F)(F)C(F)(F)C(F)(F)C(F)(F)C(F)(F)C(F)(F)CCI`, the outcome was inactive.
Take `C=CCOC(=O)c1ccccc1C(=O)OCC=C`: the result was inactive.
Turning to `O=[N+]([O-])C(CO)(CO)CO`, the outcome was inactive.
The same measure, in the same setting: as for `Oc1ccc2ccccc2c1N=Nc1ccccc1`, the entry is “inactive”.
For the compound `O=C(N[C@@H](Cc1ccccc1)[C@@H](O)C(=O)N1C[C@@H](O)[C@@H](O)C1)c1cc2cc(Cl)ccc2[nH]1`, the outcome was inactive.
As for `CCCCCCCCCCCCCCCC`, the result was inactive.
As to `CCCCCCCCCCC`, the result was inactive.

Read-out in the next assay: Human Leukocyte Antigen - DR isotype (HLADR), HLA-DRA (gene 3122)
Kind of assay: BSK_CASM3C_HLADR: BioMAP Diversity Plus: CASM3C Assay for Human Leukocyte Antigen - DR isotype (HLADR) Biomarker Activity (AID 2283043).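 Further: cell-surface HLA-DR protein level quantified by ELISA.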 The settings on record: primary human coronary artery smooth muscle cells; actives raise or lower the signal.
With `COCCOC[C@H](CC1(C(=O)NC2CCC(C(=O)O)CC2)CCCC1)C(=O)Oc1ccc2c(c1)CCC2` (stereo partly specified), the outcome was inactive.
In the case of `COc1cc(-c2nc(NC(=O)c3cc4cc(C)cc(C)c4n3CC(=O)O)sc2CCC2CCCCC2)c(OC)cc1Cl`, the AC50 is 5.92 µM (active).
As for `NCC1(Cc2noc(=O)[nH]2)CCCCC1`, the outcome was inactive.
As for `CCCCC(CC)COC(=O)CC(C(=O)OCC(CC)CCCC)S(=O)(=O)O` (stereo unspecified), the outcome was inactive.
Consider `CCOC(=O)CCC(=O)OCC`, for which the result was inactive.
With `Nc1ccc(S(=O)(=O)c2ccc(N)cc2)cc1`, the result was inactive.
`CC(C)c1ccc(C(=O)N=C(N)N)cc1S(C)(=O)=O`: the result was inactive.
As to `CCCCCCOCCO`, the outcome was inactive.
For `CC(CO)OC(C)CO` (stereo unspecified) (tested in a mixture with another compound), the outcome was inactive.
For `COc1cc(C=O)ccc1O`, the outcome was inactive.
On to `c1cc(-c2ccncc2)ccn1`, for which the result was inactive.
Take `CCNc1cccc(C)c1`: the result was inactive.
With `CN1CCN(Cc2cc(-c3ccc4[nH]c(=O)oc4c3)co2)[C@@H](c2ccc(F)cc2)C1`, the outcome was inactive.
As for `Cc1nc(-c2ccc3c(c2)CCN(CCC2CCC(NC(=O)/C=C/c4ccc(F)cc4)CC2)CC3)no1` (stereo unspecified), the AC50 is 9.3 µM (active).
Still for that read-out and setting: as for `CN[C@H]1CC[C@@H](c2ccc(Cl)c(Cl)c2)c2ccc(S(N)(=O)=O)cc21`, the figure is 32.5 µM (active).
Consider `CCCCN(CCCC)CCCC`, for which the outcome was inactive.
Turning to `COC(=O)c1ccc(O)cc1`, the outcome was inactive.
With `CC1=C(/C=C/C(C)=C/C=C/C(C)=C/CO)C(C)(C)CCC1`, the outcome was inactive.
With `CNC(=O)[C@H]1O[C@@H](n2cnc3c(NCc4cc(Cl)ccc4OCc4cc(C)no4)ncnc32)[C@H](O)[C@@H]1N`, the result was inactive.
Take `Cc1cc(=O)[nH]c(=S)[nH]1`: the outcome was inactive.
Take `CCCCc1ccc2c(n1)[C@@H](c1ccc(OC)cc1C[C@H](C)C(=O)O)[C@H](C(=O)O)[C@H]2c1ccc2c(c1)OCO2`: the result was inactive.
With `FC(F)(F)C(F)(F)C(F)(F)C(F)(F)C(F)(F)C(F)(F)CCI`, the outcome was inactive.
As for `C=CCOC(=O)c1ccccc1C(=O)OCC=C`, the outcome was inactive.
As to `O=[N+]([O-])C(CO)(CO)CO`, the result was inactive.
In the case of `Oc1ccc2ccccc2c1N=Nc1ccccc1`, the outcome was inactive.
The same measure, in the same setting: as for `O=C(N[C@@H](Cc1ccccc1)[C@@H](O)C(=O)N1C[C@@H](O)[C@@H](O)C1)c1cc2cc(Cl)ccc2[nH]1`, the entry is “inactive”; as for `CCCCCCCCCCCCCCCC`, “inactive”.
As for `CCCCCCCCCCC`, the outcome was inactive.

Read-out in the next assay: Macrophage colony-stimulating factor (MCSF), CSF1 (gene 1435)
Kind of assay: BSK_CASM3C_MCSF: BioMAP Diversity Plus: CASM3C Assay for Macrophage colony-stimulating factor (MCSF) Biomarker Activity (AID 2283044).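 Further: M-CSF protein amount quantified by ELISA after 24 h exposure.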 To be noted: primary human coronary artery smooth muscle cells; actives raise or lower the signal.
For the compound `COCCOC[C@H](CC1(C(=O)NC2CCC(C(=O)O)CC2)CCCC1)C(=O)Oc1ccc2c(c1)CCC2` (stereo partly specified), the outcome was inactive.
Turning to `COc1cc(-c2nc(NC(=O)c3cc4cc(C)cc(C)c4n3CC(=O)O)sc2CCC2CCCCC2)c(OC)cc1Cl`, the AC50 is 22.9 µM (active).
On to `NCC1(Cc2noc(=O)[nH]2)CCCCC1`, for which the result was inactive.
On to `CCCCC(CC)COC(=O)CC(C(=O)OCC(CC)CCCC)S(=O)(=O)O` (stereo unspecified), for which the result was inactive.
For the compound `CCOC(=O)CCC(=O)OCC`, the outcome was inactive.
`Nc1ccc(S(=O)(=O)c2ccc(N)cc2)cc1`: the result was inactive.
Turning to `CC(C)c1ccc(C(=O)N=C(N)N)cc1S(C)(=O)=O`, the outcome was inactive.
For the compound `CCCCCCOCCO`, the result was inactive.
Consider `CC(CO)OC(C)CO` (stereo unspecified) (tested in a mixture with another compound), for which the result was inactive.
For `COc1cc(C=O)ccc1O`, the outcome was inactive.
Consider `c1cc(-c2ccncc2)ccn1`, for which the outcome was inactive.
On the same count and under the same terms, as for `CCNc1cccc(C)c1`, the entry is “inactive”; as for `CN1CCN(Cc2cc(-c3ccc4[nH]c(=O)oc4c3)co2)[C@@H](c2ccc(F)cc2)C1`, “inactive”.
As to `Cc1nc(-c2ccc3c(c2)CCN(CCC2CCC(NC(=O)/C=C/c4ccc(F)cc4)CC2)CC3)no1` (stereo unspecified), the outcome was inactive.
For the compound `O=c1c(O)c(-c2ccc(O)c(O)c2)oc2cc(O)cc(O)c12`, the AC50 was 6.34 µM (active).
On to `CN[C@H]1CC[C@@H](c2ccc(Cl)c(Cl)c2)c2ccc(S(N)(=O)=O)cc21`, for which the half-maximal activity concentration (AC50) was 28.2 µM (active).
For the compound `CCCCN(CCCC)CCCC`, the outcome was inactive.
Same read-out and setting: to `COC(=O)c1ccc(O)cc1` belongs “inactive”; to `CC1=C(/C=C/C(C)=C/C=C/C(C)=C/CO)C(C)(C)CCC1`, “inactive”.
Regarding `CNC(=O)[C@H]1O[C@@H](n2cnc3c(NCc4cc(Cl)ccc4OCc4cc(C)no4)ncnc32)[C@H](O)[C@@H]1N`, the result was inactive.
On to `Cc1cc(=O)[nH]c(=S)[nH]1`, for which the result was inactive.
For the compound `CCCCc1ccc2c(n1)[C@@H](c1ccc(OC)cc1C[C@H](C)C(=O)O)[C@H](C(=O)O)[C@H]2c1ccc2c(c1)OCO2`, the result was inactive.
On to `FC(F)(F)C(F)(F)C(F)(F)C(F)(F)C(F)(F)C(F)(F)CCI`, for which the outcome was inactive.
`C=CCOC(=O)c1ccccc1C(=O)OCC=C`: the result was inactive.
For the compound `O=[N+]([O-])C(CO)(CO)CO`, the outcome was inactive.
As for `Oc1ccc2ccccc2c1N=Nc1ccccc1`, the result was inactive.
Still for that read-out and setting: as for `O=C(N[C@@H](Cc1ccccc1)[C@@H](O)C(=O)N1C[C@@H](O)[C@@H](O)C1)c1cc2cc(Cl)ccc2[nH]1`, the entry is “inactive”; as for `CCCCCCCCCCCCCCCC`, “inactive”; as for `CCCCCCCCCCC`, “inactive”.
